Compounds with a hit are over-represented: about 6% of the library has one in this group of screens.
D3 antag: D3 dopamine receptor (human) antagonism; D3R cells, DiscoveRx beta-arrestin luminescence, antagonist mode; stronger effect = lower value; max response, negative = inhibition, %; actives 2.5% (n = 360,000); in the data active = max response below about -50%; inconclusive = no clear call, values can overlap the other calls; also: % is scaled to controls: 0 for no effect and ±100 for the full control effect
Target sequence (P35462 whole entry, looked up): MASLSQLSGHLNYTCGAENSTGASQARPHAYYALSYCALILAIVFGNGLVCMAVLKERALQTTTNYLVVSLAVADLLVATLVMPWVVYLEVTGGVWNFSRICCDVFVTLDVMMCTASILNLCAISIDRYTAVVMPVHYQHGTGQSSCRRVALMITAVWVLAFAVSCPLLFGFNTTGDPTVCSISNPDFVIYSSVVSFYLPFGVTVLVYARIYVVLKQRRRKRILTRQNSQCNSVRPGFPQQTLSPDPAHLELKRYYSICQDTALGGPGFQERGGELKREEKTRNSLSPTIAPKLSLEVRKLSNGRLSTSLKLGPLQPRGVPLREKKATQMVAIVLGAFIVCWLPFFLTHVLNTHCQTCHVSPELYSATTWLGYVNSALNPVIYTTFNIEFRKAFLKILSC
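Cells expressing the human receptor were seeded at 1500 cells/well, incubated overnight at 37 degrees C in 5% CO2, then exposed to library compounds with dopamine controls for 90 minutes at 37 degrees C before luminescent detection.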
D1 antag: blocks dopamine activation of the human D1 receptor; P21728; HEK293 TREx D1 cells, calcium flux, dopamine EC80; stronger effect = lower value; activity change, negative = inhibition, % at 10 µM; actives 3.2% (n = 360,000); in the data active = activity change below about -30%; also: % is scaled to controls: 0 for no effect and ±100 for the full control effect
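After overnight tetracycline induction at 30 C, force-coupled D1 HEK293 cells took up a no-wash calcium dye at room temperature. Compounds were added and monitored 180 s, and the response to EC80 dopamine was then recorded.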
DRD3 agonist: agonists of human D3 dopamine receptor; AID 652048; max activation, %; D3R DiscoveRx beta-arrestin cells, luminescence, 90 min; actives 0.58% (n = 410,000); in the data active = max activation above about 30%; also: 0% is about no effect
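Agonist-mode cell screen: cells plated at 1500/well and incubated overnight at 37 °C, then exposed to library compounds for 90 min at 37 °C. Detection reagent was added for 30–60 min at room temperature, and luminescence was read.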
D1 PAM: enhances dopamine response at the human D1 receptor | P21728 | HEK293 TREx D1 cells, calcium flux, dopamine EC20 potentiation | AID 504651 | potentiation, % at 10 µM | actives 0.036% (n = 360,000); in the data active = potentiation above about 30%; also: 0% is about no effect
D1 agonist: activates the human D1 dopamine receptor | activation, % at 2 µM | AID 504660 | P21728 | HEK293 T-REx D1 cells, calcium flux, agonist mode | actives 1% (n = 360,000); in the data active = activation above about 30%; also: 0% is about no effect
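Inducible HEK293 T-REx D1 cells, force-coupled to calcium signalling, were plated at 4000 cells/well with tetracycline and held overnight at 30 C. After no-wash calcium dye loading, compound-evoked calcium rise over 180 s flagged agonists.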
* hit, by the source's call.

CCCCOC(=O)c1ccc(NC(=O)CSc2nc3c(c(=O)[nH]2)CCCC3)cc1 was read as D1 antag -14, DRD3 agonist -2, D1 PAM -2 and D1 agonist 1.
`O=C(NC1CCCCC1)C(c1ccnc2ccccc12)n1c(=O)c(-c2cc3ccccc3[nH]2)nc2ccccc21` (configuration not stated) gave D3 antag 15 and DRD3 agonist 6.
For CCc1ccc(-n2nc(CO)c(C(=O)NC)n2)cc1 the results were D1 antag -21, DRD3 agonist 2, D1 PAM 1 and D1 agonist 0.
`Cc1cc(NC(=O)CN2CCN(c3ccccn3)CC2)ccc1Br` gave D3 antag -10, D1 antag -5, DRD3 agonist 47*, D1 PAM -5 and D1 agonist 1.
`CCn1cc(C(=O)N2CCN(c3ccccc3F)CC2)c(=O)c2cc(S(=O)(=O)N(C)C)ccc21` gave D1 antag 3, DRD3 agonist -19, D1 PAM 0 and D1 agonist 1.
`COc1ccccc1N1CCN(C(=O)CSc2n[nH]c(-c3ccccc3Cl)n2)CC1` gave D1 antag -1, DRD3 agonist 4, D1 PAM 0 and D1 agonist -1.
Screening O=C(CSc1nc(=O)n(Cc2ccncc2)c2c1CCC2)Nc1ccc(F)cc1F returned DRD3 agonist 0, D1 PAM -1 and D1 agonist -2.
For CCOc1ccc(CN(C(=O)c2cccs2)C2CCS(=O)(=O)C2)cc1 (configuration not stated) the results were D3 antag -9, D1 antag -43*, DRD3 agonist 2, D1 PAM -8 and D1 agonist 2.
For C=CCC(NCc1ccccc1)c1ccco1 (configuration not stated) the results were D3 antag -10, D1 antag -57*, DRD3 agonist 12, D1 PAM -13 and D1 agonist 1.
CC(C)CC1(C)NC(=O)N(CC(=O)Nc2ccc3c(c2)CCC3)C1=O (configuration not stated) was read as D3 antag -55*, D1 antag -3, DRD3 agonist -7, D1 PAM 2 and D1 agonist 2.
For O=[N+]([O-])c1ccc2c(c1)C(N1CCOCC1)/C(=C/COc1ccc(F)cc1)O2 (configuration not stated) the results were D3 antag -20, D1 antag 9, DRD3 agonist -12, D1 PAM -2 and D1 agonist 3.
`O=C(Cn1nc(Cc2cccnc2)c2ccccc2c1=O)Nc1cccc(C(F)(F)F)c1` gave D1 antag 5, DRD3 agonist 12, D1 PAM 1 and D1 agonist 0.
`CN(Cc1ccccc1)C(=O)c1ccc(NC(=O)Cc2cccc(NC(=O)C3CCN(C(=O)C4CC4)CC3)c2)cc1` gave D3 antag -10, D1 antag -22, DRD3 agonist -24, D1 PAM 2 and D1 agonist 252*.
Cc1cc(C)nc(SCc2nc3ncccn3c2Br)n1 was read as D3 antag -52*, D1 antag 18, DRD3 agonist 2, D1 PAM 1 and D1 agonist 2.
O=c1oc2ccccc2cc1-c1cn2cc(Cc3ccc(Br)cc3)sc2n1 was read as D1 antag 22, DRD3 agonist -4, D1 PAM 2 and D1 agonist 45*.
For CCOC(=O)c1c(C)n(C)c2ccc(OC)c(NC(=O)CN3CCSCC3)c12 the results were D3 antag -21, D1 antag 6, DRD3 agonist 0, D1 PAM 2 and D1 agonist 1.
`Cc1ccccc1CN1C(=O)C(O)(CC(=O)c2cccc(Br)c2)c2ccccc21` (configuration not stated) gave D1 antag -2, DRD3 agonist 2, D1 PAM -3 and D1 agonist 13.
For O=C(Cc1ccc(O)cc1)N/N=C/c1cccs1 the results were D3 antag -13, D1 antag 16, DRD3 agonist -3, D1 PAM -1 and D1 agonist 2.
Screening CCOC(=O)c1c[nH]c2cc(OCC(C)C)c(OCC(C)C)cc2c1=O returned DRD3 agonist 3.
Screening COc1ccc(NS(=O)(=O)c2ccc(N3CCCC3)c(NC(=S)Nc3ccc(SC(F)F)cc3)c2)cc1 returned D3 antag -23, D1 antag -42*, DRD3 agonist -18, D1 PAM -4 and D1 agonist 13.
For COc1ccc(NC(=O)Nc2ccc3c(c2)CCC3)cc1OC the results were D3 antag 4, D1 antag 7, DRD3 agonist -4, D1 PAM 0 and D1 agonist 2.
`COc1ccc(C(=O)Nc2nnc(SCC(=O)NCC3CCCO3)s2)cc1OC` (configuration not stated) gave D3 antag 13, D1 antag -30*, DRD3 agonist 13, D1 PAM -12 and D1 agonist 3.
Screening Cn1c(CSCc2ccc(Cl)c(Cl)c2)nnc1SCC(=O)Nc1nccs1 returned D3 antag 109, D1 antag -26, DRD3 agonist -1, D1 PAM -2 and D1 agonist 7.
For COc1ccccc1OCCCCN1CCN(c2ccccc2OC)CC1 the results were D3 antag -81*, D1 antag -15, DRD3 agonist 3, D1 PAM 0 and D1 agonist 11.
`COc1cc(CNCCSc2nnnn2C)cc(Cl)c1OCc1ccccc1` gave D1 antag 3, DRD3 agonist -11, D1 PAM -4 and D1 agonist 3.
Cc1cc(Br)ccc1OCCCCNC(C)(C)C was read as D3 antag -66*, D1 antag -10, DRD3 agonist 1, D1 PAM -12 and D1 agonist 29.
Cc1cccc(-n2nnnc2S(C)(=O)=O)c1 was read as D1 antag -51*, DRD3 agonist -21, D1 PAM -1 and D1 agonist 4.
For COc1ccc(NS(=O)(=O)c2cccc(NC(=O)c3cnccn3)c2)cc1Br the results were D3 antag -8, D1 antag -31*, DRD3 agonist 4, D1 PAM -3 and D1 agonist 7.
CCOc1ccc2oc(=O)cc(CN3CCN(Cc4ccc(F)cc4)CC3)c2c1 was read as D1 antag -13, DRD3 agonist -35, D1 PAM -3 and D1 agonist 5.

Source: PubChem BioAssay
